Results filed as inconclusive are left out. The source made the active and inactive calls. The call rests on the fitted dose curve; in most records, active means well fitted cell-killing curve with a large enough effect; inconclusive means small, poorly fitted or top-dose-only effect, or effect the other way; inactive means flat fitted curve, though single readings scatter.
On the % scale 0 is the no-effect control and ±100 the full control effect; potency means the concentration at half of the fitted maximal effect.

The subject of the assay is Tov112D. As to the kind of experiment: Primary qHTS to identify gynecologic anti-cancer compounds using libraries of approved drugs and bioactive compounds (AID 1345084). Further: nearly all actives have a fitted effect of over 55% in size. The note with it: Gynecologic cancer cell panel viability, ATPlite luminescence, 48 h; series mostly up to 57.5 µM; activity change, negative = cytotoxicity: at the top concentration. The gist of the method:
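Five-concentration response, 48 h; readout is ATP-driven luciferase luminescence.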
Take `Cc1cc(CS(=O)(=O)c2ccccc2)cc(OCc2ccc(CN3CCCC3CO)cc2)c1` (centres undefined): the “activity change, negative = cytotoxicity” value is -14.7% (inactive). Same read-out and setting: under `O=C(c1ccc(F)cc1)N1CCCC(c2nc(-c3ccc(F)cc3)no2)C1` (centres undefined) stands 1.08% (inactive); under `CN1CCC(c2cn(C)c3ccc(OS(=O)(=O)c4c(F)cccc4F)cc23)CC1`, -1.84% (inactive); under `CC(CCC1(O)OC2CC3C4CC=C5CC(O[C@@H]6O[C@H](CO)[C@@H](O[C@@H]7O[C@@H](C)[C@H](O)[C@@H](O)[C@H]7O)[C@H](O)[C@H]6O[C@@H]6O[C@@H](C)[C@H](O)[C@@H](O)[C@H]6O)CCC5(C)C4CCC3(C)C2C1C)CO[C@@H]1O[C@H](CO)[C@@H](O)[C@H](O)[C@H]1O` (some centres undefined), -1.44% [at 11.6 µM] (inactive). As to `CC(C)(N)c1ncc(-c2ccc(OC(F)(F)F)cc2)[nH]1`, the “activity change, negative = cytotoxicity” value was -7.86% (inactive). As to `COc1cc(CCc2cc(NC(=O)c3ccc(N4CC(C)NC(C)C4)cc3)n[nH]2)cc(OC)c1` (centres undefined), the “activity change, negative = cytotoxicity” value is -30.9% (inactive). Consider `CC(=O)OC1CCC2(C)C(CCC3(C)C2CC=C2C4C(C)C(C)CCC4(C)CCC23C)C1(C)C(=O)O` (centres undefined), for which the “activity change, negative = cytotoxicity” value was -2.15% [at 25.3 µM] (inactive). Consider `COc1cc2nc(C3CC3)nc(N3CCN(c4ccccc4OC)CC3)c2cc1OC`, for which the “activity change, negative = cytotoxicity” value is -18.8% (inactive). Still for that read-out and setting: next, `Cc1nc(Nc2cnn(C3CCNCC3)c2)nc2c1N(C)C(=O)c1cc3ccccc3cc1N2C`: -27.3% (inactive).

For `Cc1cc(-c2nc(-c3ccc(OC(F)(F)F)cc3)no2)nn1Cc1ccnc(N2CCN(C3CC3)CC2)c1`, the “activity change, negative = cytotoxicity” value is -23.5% (inactive).

With `Cc1[nH]c2ccccc2c1CCNCc1ccc(/C=C/C(=O)NO)cc1`, the Potency was 0.316 µM (active). In the case of `CCOc1cccc(NC(=O)c2ccc(N3CCCC3)c(C(F)(F)F)c2)c1`, the “activity change, negative = cytotoxicity” value was 0.0054% (inactive).

In the case of `COCC(c1ccc(C(F)(F)F)cc1)N1CCN(C2(C)CCN(C(=O)c3c(C)ncnc3C)CC2)CC1C` (centres undefined), the “activity change, negative = cytotoxicity” value was 2.04% (inactive).

With `CC(C)(C)[C@H](NC(=O)c1ccc(N)c(Cl)c1)C(=O)N1CCC[C@H]1C(=O)N[C@H](C#N)CC(=O)O`, the “activity change, negative = cytotoxicity” value is -10.7% (inactive). As to `CC(O)(C(=O)C1CC1(CO)COC1OC(CO)C(O)C(O)C1O)C1C(O)CC2C3CC=C4CC(O)CC(O)C4(C)C3C(O)CC21C` (centres undefined), the Potency was 0.562 µM (active). Regarding `O=C(NCCCNc1nc(Nc2cccc(CN3CCOCC3)c2)ncc1C1CC1)C1CCC1`, the “activity change, negative = cytotoxicity” value was -1.73% (inactive).

Turning to `O=C1Nc2nc(-c3c(O)cccc3OCC3CC3)cc([C@@H]3CCCNC3)c2CO1`, the Potency is 22.4 µM (active). As for `CN1CCN(Cc2ccc(NC(=O)Cc3ccc(Oc4cc(NC(=O)C5CC5)ncn4)cc3)cc2C(F)(F)F)CC1`, the Potency was 5.62 µM (active). Regarding `CN(C)C(CCOc1cccc2ccccc12)c1ccccc1` (centres undefined), the “activity change, negative = cytotoxicity” value was -14.8% (inactive).

As to `CC(C)(O)c1ccc2c(c1)ncn2-c1cccc(-c2ccccc2C#N)c1`, the “activity change, negative = cytotoxicity” value is -0.381% (inactive). In the case of `Fc1ccc2[nH]ccc2c1-c1nc(N2CCOCC2)c2sc(CN3CCN(CC4CC4)CC3)cc2n1`, the “activity change, negative = cytotoxicity” value was -24.1% (inactive). For `CCn1c(=O)c(-c2ccc(Cl)cc2Cl)cc2cnc(Nc3ccc(N4CCNCC4)c(F)c3)nc21`, the “activity change, negative = cytotoxicity” value was -4.39% (inactive). For the compound `O=C(N[C@H]1CCC[C@H](CO)C1)C1CCN(c2nc3cc(Cl)c(-c4ccc(Cl)cc4)cc3o2)CC1`, the “activity change, negative = cytotoxicity” value was 1.9% (inactive). In the case of `Nc1cccc(CNC(=O)c2ccc(Oc3ccc(OCc4cccc(F)c4)cc3)nc2)c1`, the “activity change, negative = cytotoxicity” value is -26.4% (inactive).
